Source: PubChem BioAssay (NCI)
Compounds without any hit were thinned out: in the full panel of roughly 79,000, 15% have a hit. Activity calls are given as the source filed them. No stated cut-off is given here; in the data, active means growth inhibition above about 70%; inactive means the rest.

Assay: NCI Yeast Anticancer Drug Screen. Data for the rad50EPP+ strain (AID 151);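 further: 0% = growth of vehicle-treated control cultures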
Settings: S. cerevisiae rad50 mutant strain, stronger effect = higher value
Description: Growth inhibition of yeast strains with defined genetic alterations is measured as a screen for potential anti-cancer activity. Selected strains with alterations in DNA damage repair or cell cycle control were exposed to compounds and growth inhibition was measured relative to vehicle treated controls. The strain used in this assay is rad50EPP+

Measured: growth inhibition

CN(C)CCNC(=O)c1cccc2c1Oc1c(cccc1[N+](=O)[O-])O2
inactive: at 1.2 µM 0% | at 3.7 µM 9% | at 11.0 µM 3% | at 33.0 µM 26% | at 100.0 µM 68%

C/C(=N\Nc1ccc([N+](=O)[O-])cc1[N+](=O)[O-])c1sc(-n2nc(-c3ccccc3)cc2-c2ccccc2)nc1C
inactive: at 1.2 µM 7% | at 3.7 µM 22% | at 11.0 µM 27% | at 33.0 µM 50% | at 100.0 µM 59%

C=C1C(=O)OC2CC1C(OC(C)=O)C/C(C)=C/CC/C(C)=C\CCC2(C)O (stereo not given)
inactive: at 1.2 µM 15% | at 3.7 µM 42% | at 11.0 µM 40% | at 33.0 µM 31% | at 100.0 µM 18%

Cn1c(=O)c2c(nc(N)n2C2OC(CO)C(O)C2O)n(C)c1=O (stereo not given)
inactive: at 1.2 µM -1% | at 3.7 µM 1% | at 11.0 µM 1% | at 33.0 µM -1% | at 100.0 µM 2%

CC(=O)Nc1ccc(/C=C/[N+](=O)[O-])cc1
active: at 33.0 µM 72% | at 100.0 µM 82%
inactive: at 1.2 µM 22% | at 3.7 µM 42% | at 11.0 µM 51%

O=C1C=C(Cl)C(=O)N1c1cccc(Cl)c1
inactive: at 1.2 µM 41%
active: at 3.7 µM 96% | at 11.0 µM 99% | at 33.0 µM 99% | at 100.0 µM 99%

CCCC/C([O-])=C1/C(=O)N(c2ccccc2)N=C1C.CCCC/C([O-])=C1/C(=O)N(c2ccccc2)N=C1C.[Cu+2]
inactive: at 1.2 µM -1% | at 3.7 µM 0% | at 11.0 µM -1% | at 33.0 µM -2% | at 100.0 µM 0%

Cc1cc(N(CCOS(C)(=O)=O)CCOS(C)(=O)=O)ccc1C=Nc1ccc(-c2nc(Cc3ccccc3)sc2C)cc1
inactive: at 1.2 µM 1% | at 3.7 µM -19% | at 11.0 µM 10% | at 33.0 µM 37%
active: at 100.0 µM 92%
